A selection: hits, their analogues and other compounds. The true share with any hit is near 8.9%.
KB-V1 cytotox: kills drug-selected multidrug resistant KB-V1 cells | AID 1347076 | KB-V1 MDR cells viability, CellTiter-Glo, 72 h | actives 3.4% (n = 400,000) | Potency, µM (doses to about 46.1 µM), usual class: cytotoxic; note: potency is the fitted concentration of half-maximal effect; % is set by controls: 0 for no effect and ±100 for the full control effect; nearly all actives have a fitted effect of over 60% in size
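In this primary screen, KB-V1 cells overexpressing P-gp are incubated with library compounds (lowest to highest concentration) for 72 h at 37 degrees C before a luminescent ATP viability read.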
D3 ag: agonists of human D3 dopamine receptor; D3R DiscoveRx beta-arrestin cells, luminescence, 90 min; max activation, %; actives 0.58% (n = 410,000); in the data active = max activation above about 30%; note: 0% is about no effect
Target sequence (P35462 whole entry, looked up): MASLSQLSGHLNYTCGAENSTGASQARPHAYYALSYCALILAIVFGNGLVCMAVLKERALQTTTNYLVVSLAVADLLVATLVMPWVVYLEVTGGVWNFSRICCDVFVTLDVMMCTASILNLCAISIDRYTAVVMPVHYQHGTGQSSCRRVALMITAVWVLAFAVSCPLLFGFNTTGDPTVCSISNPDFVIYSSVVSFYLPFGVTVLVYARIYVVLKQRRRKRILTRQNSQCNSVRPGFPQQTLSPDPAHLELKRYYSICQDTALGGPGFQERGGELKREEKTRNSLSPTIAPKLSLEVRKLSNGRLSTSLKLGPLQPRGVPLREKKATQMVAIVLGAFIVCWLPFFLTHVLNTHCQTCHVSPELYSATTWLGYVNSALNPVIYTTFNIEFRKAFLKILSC
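Agonist-mode cell screen: cells plated at 1500/well and incubated overnight at 37 °C, then exposed to library compounds for 90 min at 37 °C. Detection reagent was added for 30–60 min at room temperature, and luminescence was read.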
SW480 rerep: DNA re-replication induction in SW480 cells | SW480 DNA re-replication, Hoechst DNA content imaging, 48 h | Potency, µM (top dose mostly 46.1 µM), for inactives: top-dose re-replication activation, hits mostly activators | actives 1.8% (n = 340,000); note: potency is the fitted concentration of half-maximal effect; % of control where 0% means no effect; nearly all actives have a fitted effect of over 55% in size
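250 cells/well; 23 nL cpd via pin tool; 48 hr, 37 C, 5% CO2; Hoechst 40 min; imager read of total nuclear intensity, ex 405/em 500-530 nm.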
MCF10A rereplic: inducers of DNA re-replication in MCF 10A breast cells. actives 2.9% (n = 350,000). Potency, µM (highest dose often 46.1 µM), inactives show at the highest dose activity, positive = re-replication, usual class: activators. MCF 10A DNA re-replication, Hoechst nuclear intensity, 48 h. AID 624296; note: potency is the fitted concentration of half-maximal effect; % of control where 0% means no effect; nearly all actives have a fitted effect of over 50% in size
KB-3-1 cytotox: KB-3-1 parental cell cytotoxicity | actives 1.4% (n = 400,000) | KB-3-1 viability, CellTiter-Glo ATP luminescence, 72 h | Potency, µM (titrated, usually from 46.1 µM), actives largely listed as cytotoxic; note: potency is the fitted concentration of half-maximal effect; % is set by controls: 0 for no effect and ±100 for the full control effect; nearly all actives have a fitted effect of over 60% in size
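Luminescent ATP read-out (CellTiter-Glo) measures survival of drug-naive KB-3-1 cells after 72 h compound exposure at 37 °C. Titration series was screened from lowest to highest concentration, with DMSO vehicle plates as background controls.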
D3 antag: D3 dopamine receptor (human) antagonism; max response, negative = inhibition, %; D3R cells, DiscoveRx beta-arrestin luminescence, antagonist mode; stronger effect = lower value; P35462; actives 2.5% (n = 360,000); AID 652054; in the data active = max response below about -50%; inconclusive = no clear call, values can overlap the other calls; note: % is set by controls: 0 for no effect and ±100 for the full control effect
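Cells plated overnight at 1500 cells/well, then exposed to library compounds with dopamine controls for 90 minutes at 37 degrees C. DiscoveRx reagent added for 30–60 minutes at room temperature; luminescence read, quantitative HTS format.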
* marks the source's active call; other numbers are inactive results. Unless noted, calls come from the whole dose curve; as a rule, active = well fitted curve in the direction sought with a large enough effect; inconclusive = small, poorly fitted or top-dose-only effect, or another doubt; inactive = no such curve, though single readings can be large; an effect the other way counts as inactive or inconclusive.

How did Cc1cc(OCCN2CC(C)OC(C)C2)ccc1[N+](=O)[O-] (stereo unspecified) do in these assays?
KB-V1 cytotox: inconclusive; D3 ag: -6; SW480 rerep: 1%; MCF10A rereplic: -2%; KB-3-1 cytotox: inactive; D3 antag: -24

What do the screens show for `COc1ccc(-c2nc(-c3ccc(NC(=O)c4ccncc4)cc3)no2)cc1OC`?
KB-V1 cytotox: 10µM*; D3 ag: 50*; SW480 rerep: 1%; MCF10A rereplic: 11%; KB-3-1 cytotox: inconclusive; D3 antag: 70

Results for COc1ccc(COc2cc(-c3cccc(OC)c3)nc3ccc(NC(=O)c4ccc(Cl)cc4)cc23)cc1 ?
KB-V1 cytotox: inactive; D3 ag: 0; SW480 rerep: 23µM*; MCF10A rereplic: 26µM*; KB-3-1 cytotox: inconclusive; D3 antag: 19

How did Cc1ccc(CCNC(=O)C2CC(c3cc(C(F)(F)F)cc(C(F)(F)F)c3)=NO2)cc1 (stereo unspecified) do in these assays?
KB-V1 cytotox: inconclusive; D3 ag: -2; SW480 rerep: 2%; MCF10A rereplic: 8%; KB-3-1 cytotox: inactive; D3 antag: 19

Results for COc1ccc(C(=O)C[n+]2ccc(Cl)c3ccc(Cl)cc32)cc1 ?
KB-V1 cytotox: inactive; KB-3-1 cytotox: inactive

Results for Cc1cccc(C)c1NC(=O)C(CCc1ccccc1)n1c(=O)c(-c2cc3ccccc3[nH]2)nc2ccccc21 (stereo unspecified) ?
KB-V1 cytotox: 21µM*; D3 ag: 7; KB-3-1 cytotox: inconclusive; D3 antag: 2

What do the screens show for `N#Cc1ccc(-c2nc3ccc(Br)cn3c2Cc2ccccc2)cc1`?
KB-V1 cytotox: inactive; D3 ag: -5; KB-3-1 cytotox: 21µM*; D3 antag: 12

What do the screens show for `CCOc1ccc(-c2cc(C(=O)NCc3ccc(OCC)c(OC)c3)[nH]n2)cc1`?
KB-V1 cytotox: inactive; D3 ag: 7; KB-3-1 cytotox: inconclusive

What do the screens show for `O=C(Nc1ccc(OC(F)(F)F)cc1)c1cc2ccccn2n1`?
KB-V1 cytotox: inconclusive; D3 ag: -13; KB-3-1 cytotox: 10µM*

Results for CCOC(=O)Cn1nc(NC(=O)c2ccc(C(=O)OC)cc2)cc1C ?
KB-V1 cytotox: inactive; D3 ag: -2; SW480 rerep: -10%; MCF10A rereplic: inconclusive; KB-3-1 cytotox: inactive; D3 antag: -13

How did COC(=O)c1sc(N/N=C/c2ccc(C(C)C)cc2)nc1C do in these assays?
KB-V1 cytotox: inactive; D3 ag: 11; SW480 rerep: inconclusive; MCF10A rereplic: 15µM*; KB-3-1 cytotox: inactive; D3 antag: 16

What do the screens show for `CC1Cc2ccccc2N1C(=O)CSC1=NCCS1` (stereo unspecified)?
KB-V1 cytotox: inactive; D3 ag: -7; SW480 rerep: -3%; MCF10A rereplic: 8%; KB-3-1 cytotox: inactive; D3 antag: 16

Results for Cc1onc(-c2ccccc2)c1C(=O)NCc1cccnc1 ?
KB-V1 cytotox: inactive; D3 ag: 2; SW480 rerep: -22%; MCF10A rereplic: -4%; KB-3-1 cytotox: inactive; D3 antag: -75*

How did O=S(=O)(NCCc1csc2nc(-c3ccc(Cl)cc3)nn12)c1ccc(Oc2ccccc2)cc1 do in these assays?
D3 ag: -2

What do the screens show for `CSCCC(C(=O)Nc1c(C)cccc1C)n1c(-c2ccc(-c3ccccc3)cc2)nc2ccccc21` (stereo unspecified)?
KB-V1 cytotox: inactive; D3 ag: 0; KB-3-1 cytotox: inactive; D3 antag: 1

How did Oc1ccc(C=NNC(=S)Nc2cccnc2)nc1 do in these assays?
KB-V1 cytotox: 3.7µM*; D3 ag: 2; SW480 rerep: 13µM*; MCF10A rereplic: inconclusive; KB-3-1 cytotox: inactive; D3 antag: 4

Results for COCCn1c(N)c(S(=O)(=O)c2cccs2)c2nc3ccccc3nc21 ?
KB-V1 cytotox: inactive; D3 ag: -4; SW480 rerep: 9%; MCF10A rereplic: 23µM*; KB-3-1 cytotox: inactive; D3 antag: -12

What do the screens show for `O=C(N/N=C/c1sc(N2CCOCC2)nc1-c1ccccc1)c1ccccc1Cl`?
KB-V1 cytotox: inactive; D3 ag: -2; SW480 rerep: 3%; MCF10A rereplic: 0%; KB-3-1 cytotox: inactive; D3 antag: -12

What do the screens show for `Nc1c(C(=O)Nc2ccccc2Br)sc2nc(-c3cccs3)ccc12`?
KB-V1 cytotox: inactive; D3 ag: 9; KB-3-1 cytotox: inactive

Results for Cc1cccc(Cn2c(=O)n(-c3ccccc3C)c(=O)c3c2c2cc(C)ccc2n3C)c1 ?
KB-V1 cytotox: inactive; D3 ag: 5; KB-3-1 cytotox: inactive

How did CC1Cc2cc(S(=O)(=O)NCCc3ccccc3)ccc2N1C(=O)C1CC1 (stereo unspecified) do in these assays?
KB-V1 cytotox: inactive; D3 ag: -2; SW480 rerep: 8%; MCF10A rereplic: inconclusive; KB-3-1 cytotox: inactive; D3 antag: -14

Results for CC1CCN(c2oc(-c3ccc(COc4ccccc4)o3)nc2C#N)CC1 ?
KB-V1 cytotox: inactive; D3 ag: 4; KB-3-1 cytotox: inactive

What do the screens show for `O=C(COc1ccc(Cl)cc1)NCCc1csc(-c2ccc(C(F)(F)F)cc2)n1`?
D3 ag: 9

Results for Cc1cc(C)cc(N(CCC#N)C(=O)COC(=O)CCc2c[nH]c3ccccc23)c1 ?
KB-V1 cytotox: 21µM*; D3 ag: -13; SW480 rerep: -3%; MCF10A rereplic: -1%; KB-3-1 cytotox: inactive; D3 antag: 8

How did Cc1ccc(C)c(OCc2nnc(N)s2)c1 do in these assays?
KB-V1 cytotox: inactive; D3 ag: 5; SW480 rerep: 0.73µM*; MCF10A rereplic: inconclusive; KB-3-1 cytotox: inactive; D3 antag: 4

What do the screens show for `COC(=O)c1oc2ccc(OC)cc2c1N`?
KB-V1 cytotox: inactive; D3 ag: -7; SW480 rerep: -13%; MCF10A rereplic: 2%; KB-3-1 cytotox: inactive; D3 antag: -1

What do the screens show for `FC(F)(F)c1cccc(Cc2noc(CN3CCCC3)n2)c1`?
KB-V1 cytotox: inactive; D3 ag: 1; SW480 rerep: -1%; MCF10A rereplic: -1%; KB-3-1 cytotox: inactive; D3 antag: -8

High-throughput results deposited in PubChem by National Center for Advancing Translational Sciences (NCATS).
